Data as given in PubChem BioAssay (NCATS).
Results filed as inconclusive are left out. Active and inactive are the calls of the source. Calls come from the whole dose curve; as a rule, active = well fitted curve in the direction sought with a large enough effect; inconclusive = small, poorly fitted or top-dose-only effect, or another doubt; inactive = no such curve, though single readings can be large; an effect the other way counts as inactive or inconclusive.

Legend:
[1] = Drug repurposing screens with cells derived from glioblastoma tumor samples (AID 1345199); conditions: GBM patient neurospheres viability, ATP luminescence, 48 h; note: nearly all actives have a fitted effect of over 40% in size
How it was run: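 Primary testing used CD133+ neurospheres from four GBM patients, seven concentrations, 48 h exposure and ATP-based viability; confirmation added three slower-growing patient lines.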

CAOV3 = assay: Primary qHTS to identify gynecologic anti-cancer compounds using libraries of approved drugs and bioactive compounds (AID 1345084); conditions: Gynecologic cancer cell panel viability, ATPlite luminescence, 48 h; series mostly up to 57.5 µM; note: nearly all actives have a fitted effect of over 55% in size
How it was run: (§1)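 Cytotoxicity screen measuring ATP content by luciferase luminescence. Each compound is applied at five concentrations for 48 h at 37 C with 5% CO2.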

HeLa = assay: as above; conditions: Gynecologic cancer cell panel viability, ATPlite luminescence, 48 h; series mostly up to 57.5 µM
How it was run: as §1

Hek293T = assay: as above; conditions: Gynecologic cancer cell panel viability, ATPlite luminescence, 48 h, control line for the selectivity index; series mostly up to 57.5 µM
How it was run: as §1

JEG-3 = assay: as above; conditions: Gynecologic cancer cell panel viability, ATPlite luminescence, 48 h; series mostly up to 57.5 µM
How it was run: as §1

OV90 = assay: as above; conditions: Gynecologic cancer cell panel viability, ATPlite luminescence, 48 h; series mostly up to 57.5 µM
How it was run: as §1

PA-1 = assay: as above; conditions: Gynecologic cancer cell panel viability, ATPlite luminescence, 48 h; series mostly up to 57.5 µM
How it was run: as §1

SKOV3 = assay: as above; conditions: Gynecologic cancer cell panel viability, ATPlite luminescence, 48 h; series mostly up to 57.5 µM
How it was run: as §1

Tov-21-G = assay: as above; conditions: Gynecologic cancer cell panel viability, ATPlite luminescence, 48 h; series mostly up to 57.5 µM
How it was run: as §1

Tov112D = assay: as above; conditions: Gynecologic cancer cell panel viability, ATPlite luminescence, 48 h; series mostly up to 57.5 µM
How it was run: as §1

C33A = assay: as above; conditions: Gynecologic cancer cell panel viability, ATPlite luminescence, 48 h; series mostly up to 57.5 µM
How it was run: as §1

CASKI = assay: as above; conditions: Gynecologic cancer cell panel viability, ATPlite luminescence, 48 h; series mostly up to 57.5 µM
How it was run: as §1

Es-2 = assay: as above; conditions: Gynecologic cancer cell panel viability, ATPlite luminescence, 48 h; series mostly up to 57.5 µM
How it was run: as §1

[2] = at 45.9 µM (top of the series), tumour line B
[3] = at 45.9 µM (top of the series), tumour line D
[4] = at 46 µM (top of the series), tumour line A
[5] = at 46.1 µM (top of the series), tumour line C
% is set by controls: 0 for no effect and ±100 for the full control effect; potency is the fitted concentration of half-maximal effect.

CCC(NC(C)C)C(O)c1ccc(O)c(O)c1 (centres undefined)
inactive: activity, negative = cell killing [1, 2] -1.77% | activity, negative = cell killing [1, 3] 12.5% | activity, negative = cell killing [1, 4] -20.2% | activity, negative = cell killing [1, 5] -19.2%

C[C@@H]1C(=O)NC2=Nc3cccc(Cl)c3CN21
inactive: activity, negative = cell killing [1, 2] -5.98% | activity, negative = cell killing [1, 3] -24.2% | activity, negative = cell killing [1, 5] -18.1%

O=c1[nH]c(=O)n([C@H]2C[C@H](O)[C@@H](CO)O2)cc1C(F)(F)F
active: Potency (PA-1) 8.91 µM | Potency (Tov112D) 11.2 µM
inactive: Potency (CAOV3) | Potency (HeLa) | Potency (Hek293T) | Potency (JEG-3) | Potency (OV90) | Potency (SKOV3) | Potency (Tov-21-G) | activity, negative = cell killing [1, 3] -28.4% | activity, negative = cell killing [1, 5] -13.3%

N[C@@H](Cc1cnc[nH]1)C(=O)O
inactive: activity, negative = cell killing [1, 2] -11.3% | activity, negative = cell killing [1, 3] -9.45% | activity, negative = cell killing [1, 5] -12.5%

Oc1ccc(Cl)c2cccnc12
inactive: Potency (C33A) | Potency (CASKI) | Potency (Es-2) | Potency (HeLa) | Potency (Hek293T) | Potency (JEG-3) | Potency (OV90) | Potency (PA-1) | Potency (SKOV3) | Potency (Tov-21-G) | Potency (Tov112D) | activity, negative = cell killing [1, 5] -0.921%

CC(CCc1ccccc1)NCC(O)c1ccc(O)c(C(N)=O)c1 (centres undefined)
inactive: Potency (C33A) | Potency (CAOV3) | Potency (CASKI) | Potency (Es-2) | Potency (HeLa) | Potency (Hek293T) | Potency (JEG-3) | Potency (OV90) | Potency (PA-1) | Potency (SKOV3) | Potency (Tov112D) | activity, negative = cell killing [1, 2] -24.2% | activity, negative = cell killing [1, 3] -11.2% | activity, negative = cell killing [1, 5] -24%

N[C@H](CO)C(=O)O
inactive: activity, negative = cell killing [1, 2] 4.31% | activity, negative = cell killing [1, 3] -24.3% | activity, negative = cell killing [1, 5] 2.37%

CC(C)COC(=O)OCN1C(=O)CN(CCN2CC(=O)N(COC(=O)OCC(C)C)C(=O)C2)CC1=O
inactive: activity, negative = cell killing [1, 2] -7.7% | activity, negative = cell killing [1, 3] -16.2% | activity, negative = cell killing [1, 4] -10.8% | activity, negative = cell killing [1, 5] -11%

COc1cc(C(=S)N2CCOCC2)cc(OC)c1OC
inactive: Potency (C33A) | Potency (CAOV3) | Potency (CASKI) | Potency (Es-2) | Potency (HeLa) | Potency (Hek293T) | Potency (JEG-3) | Potency (OV90) | Potency (PA-1) | Potency (SKOV3) | Potency (Tov-21-G) | Potency (Tov112D) | activity, negative = cell killing [1, 2] -7.77% | activity, negative = cell killing [1, 3] -20% | activity, negative = cell killing [1, 4] -25.7% | activity, negative = cell killing [1, 5] -20.5%

O=C1CCC(c2ccc(-n3ccnc3)cc2)=NN1
inactive: activity, negative = cell killing [1, 2] -6.09% | activity, negative = cell killing [1, 3] -6.36% | activity, negative = cell killing [1, 5] -27.3%

CC(C)NC[C@@H](O)COc1cccc2ccccc12
active: Potency ([1]; tumour line A) 28.2 µM
inactive: Potency (C33A) | Potency (CAOV3) | Potency (Es-2) | Potency (HeLa) | Potency (Hek293T) | Potency (JEG-3) | Potency (OV90) | Potency (PA-1) | Potency (SKOV3) | Potency (Tov-21-G) | Potency (Tov112D) | activity, negative = cell killing [1, 2] -11.2% | activity, negative = cell killing [1, 3] -22.3% | activity, negative = cell killing [1, 5] -5.6%

Nc1ccn([C@@H]2O[C@H](CO)[C@@H](O)C2(F)F)c(=O)n1
inactive: Potency (C33A) | Potency (CASKI) | Potency (HeLa) | Potency (Hek293T) | Potency (JEG-3) | Potency (Tov-21-G)
active: Potency (Tov112D) 0.178 µM

Cc1c(C(N)=O)cc([N+](=O)[O-])cc1[N+](=O)[O-]
inactive: Potency (C33A) | Potency (CAOV3) | Potency (CASKI) | Potency (Es-2) | Potency (HeLa) | Potency (Hek293T) | Potency (JEG-3) | Potency (OV90) | Potency (PA-1) | Potency (SKOV3) | Potency (Tov-21-G) | Potency (Tov112D) | activity, negative = cell killing [1, 2] -3.44% | activity, negative = cell killing [1, 3] -20.3% | activity, negative = cell killing [1, 4] -15.4% | activity, negative = cell killing [1, 5] 1.23%

CCCC1O[C@@H]2C[C@H]3[C@@H]4CCC5=CC(=O)C=C[C@]5(C)[C@H]4[C@@H](O)C[C@]3(C)[C@]2(C(=O)CO)O1 (some centres undefined)
inactive: activity, negative = cell killing [1, 2] -17.2% | activity, negative = cell killing [1, 3] -5.46% | activity, negative = cell killing [1, 5] -20.2%

O=C(O)c1cc2cc(Cc3cccnc3)ccc2o1
inactive: activity, negative = cell killing [1, 2] -16.4% | activity, negative = cell killing [1, 3] -17.6%

CCN1CCN(c2cc3c(cc2F)c(=O)c(C(=O)O)cn3C2CC2)CC1
inactive: Potency (C33A) | Potency (CAOV3) | Potency (CASKI) | Potency (Es-2) | Potency (HeLa) | Potency (Hek293T) | Potency (JEG-3) | Potency (OV90) | Potency (PA-1) | Potency (SKOV3) | Potency (Tov-21-G) | Potency (Tov112D) | activity, negative = cell killing [1, 2] 9.67% | activity, negative = cell killing [1, 3] -1.9% | activity, negative = cell killing [1, 4] -9.98% | activity, negative = cell killing [1, 5] 17.2%

O=C(O)CCCCC(=O)O
inactive: Potency (C33A) | Potency (CASKI) | Potency (Es-2) | Potency (HeLa) | Potency (Hek293T) | Potency (JEG-3) | Potency (OV90) | Potency (PA-1) | Potency (SKOV3) | Potency (Tov-21-G) | Potency (Tov112D) | activity, negative = cell killing [1, 2] 11.6% | activity, negative = cell killing [1, 3] -7.89% | activity, negative = cell killing [1, 4] -0.455% | activity, negative = cell killing [1, 5] 0.572%

C1CCc2nnnn2CC1
inactive: activity, negative = cell killing [1, 2] -2.41% | activity, negative = cell killing [1, 3] -3.11% | activity, negative = cell killing [1, 4] -28.5% | activity, negative = cell killing [1, 5] -27%

C[C@]12C=CC(=O)C=C1CC[C@@H]1[C@@H]2[C@@H](O)C[C@@]2(C)[C@H]1CC[C@]2(O)C(=O)CO
inactive: Potency (C33A) | Potency (CASKI) | Potency (Es-2) | Potency (HeLa) | Potency (Hek293T) | Potency (JEG-3) | Potency (OV90) | Potency (SKOV3) | Potency (Tov-21-G) | Potency (Tov112D) | activity, negative = cell killing [1, 2] -12.2% | activity, negative = cell killing [1, 3] -11.3% | activity, negative = cell killing [1, 4] -29.3% | activity, negative = cell killing [1, 5] -10.5%

C[C@]12CC[C@@H]3c4ccc(O)cc4CC[C@H]3[C@@H]1CC[C@@H]2O
active: Potency ([1]; tumour line A) 31.6 µM
inactive: activity, negative = cell killing [1, 2] -16.2% | activity, negative = cell killing [1, 5] -20.5%

C#C[C@]1(OC(C)=O)CC[C@H]2[C@@H]3CCC4=C[C@@H](OC(C)=O)CC[C@@H]4[C@H]3CC[C@@]21C
inactive: Potency (C33A) | Potency (CAOV3) | Potency (CASKI) | Potency (Es-2) | Potency (Hek293T) | Potency (JEG-3) | Potency (OV90) | Potency (PA-1) | Potency (SKOV3) | Potency (Tov-21-G) | Potency (Tov112D) | activity, negative = cell killing [1, 5] -26.2%
active: Potency ([1]; tumour line A) 10 µM | Potency ([1]; tumour line D) 17.8 µM

CC(C)(C)CC(C)(C)c1ccc(O)c(Cc2ccc(Cl)cc2Cl)c1
inactive: Potency (C33A) | Potency (CASKI) | Potency (JEG-3) | Potency (OV90) | Potency (PA-1) | Potency (Tov-21-G) | Potency (Tov112D)

CC1(C)CCC(NC(=O)[C@@H](N)CCC(=O)O)CC1
inactive: activity, negative = cell killing [1, 2] -9.8% | activity, negative = cell killing [1, 3] -20.2% | activity, negative = cell killing [1, 4] -26.1% | activity, negative = cell killing [1, 5] -24.2%

CCN1CCCC1=O
inactive: Potency (C33A) | Potency (CAOV3) | Potency (CASKI) | Potency (Es-2) | Potency (HeLa) | Potency (Hek293T) | Potency (JEG-3) | Potency (OV90) | Potency (PA-1) | Potency (SKOV3) | Potency (Tov-21-G) | Potency (Tov112D) | activity, negative = cell killing [1, 2] -8.97% | activity, negative = cell killing [1, 3] 9.06% | activity, negative = cell killing [1, 4] -27.1% | activity, negative = cell killing [1, 5] 2.13%
